{"source": "the supplement of paper PMC8728848", "binders": {"B1": {"name": "GS7807F-bth-514-18-514 (Bacteroides thetaiotaomicron) (protein)", "chain": "AGSCTGNFEEYNTNQFQIHEADPSTLMKSMIETIVNIQQNDSQMMDQMVGQLGGYLTCANVWSGTNFGTFNQSDAWNAGPWNTNFEKIYGNFFQIQEATNESGHYYAFARMIRAITMLRVADCYGPMPYSQVKKGNFYVAYDTEEQVYKNIMEDFASAANVLYNYYKDTNGNAPLASNDPVFSGNYANWARLANSMRLRVAIRISTAYPEMAKENAEAAASHEAGLIEANNDNAMMDCGSQTNPYQLAAVSWGDLRVNANIVDYMNGYGDPRMSKYFNHSTFTGHTQEYVGMRSGEDGFAKSDVAGYSIPAITGTSKLLVFCAAETAFLRAEGKLKNWSVGNKSAKEYYEEGIKLSMEQYGTTMPDNYLTNTEKPTVSHNNDPRGHAYTISNTVAVAWNDNNEEENLQRIITQKWIANYPLGLEAWAEYRRTGYPELYPCIDNLSPSGVDSKRGMRRLRFPYTEVQNNHSNYQQGVSYLKNGGPDNEATDLSWGKTN"}}, "test_in_all_cases": "glycan array binding signal (z-score within array); higher = stronger binding", "details_in_all_cases": "glycan notation: IUPAC condensed, linker removed", "key": {"[1]": {"molecular_target": "Fuc(a1-2)Gal(b1-3)GalNAc(b1-3)Gal(a1-4)Gal(b1-4)Glc", "in_short": "(§1)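 Glycan array binding is given as a within-array Z-score, which can be read as non-binding when negative. The arrays, 3228 of them, came from the Consortium for Functional Glycomics database and were retained only where the protein sequence was available. Z-scores were averaged across arrays of the same protein sequence at different concentrations or buffers and across linkers.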"}, "[2]": {"molecular_target": "Fuc(a1-2)Gal(b1-3)GlcNAc(b1-3)[Gal(b1-4)GlcNAc(b1-6)]Gal(b1-4)Glc", "in_short": "as §1"}, "[3]": {"molecular_target": "Fuc(a1-2)Gal(b1-4)GlcNAc(b1-2)Man", "in_short": "as §1"}, "[4]": {"molecular_target": "Fuc(a1-2)Gal(b1-4)[Fuc(a1-3)]GlcNAc(b1-2)[Fuc(a1-2)Gal(b1-4)[Fuc(a1-3)]GlcNAc(b1-4)]Man(a1-3)[Fuc(a1-2)Gal(b1-4)[Fuc(a1-3)]GlcNAc(b1-2)Man(a1-6)]Man(b1-4)GlcNAc(b1-4)GlcNAc", "in_short": "as §1"}, "[5]": {"molecular_target": "Fuc(a1-2)Gal(b1-4)[Fuc(a1-3)]GlcNAc(b1-3)[Neu5Ac(a2-6)Gal(b1-4)GlcNAc(b1-6)]Gal(b1-4)Glc", "in_short": "as §1"}, "[6]": {"molecular_target": "Fuc(a1-2)Gal6S(b1-3)GlcNAc6S", "in_short": "as §1"}, "[7]": {"molecular_target": "Fuc(a1-2)[Gal(a1-3)]Gal(b1-3)GlcNAc(b1-2)Man(a1-3)[Fuc(a1-2)[Gal(a1-3)]Gal(b1-3)GlcNAc(b1-2)Man(a1-6)]Man(b1-4)GlcNAc(b1-4)GlcNAc", "in_short": "as §1"}, "[8]": {"molecular_target": "Fuc(a1-2)[Gal(a1-3)]Gal(b1-4)GlcNAc(b1-2)Man", "in_short": "as §1"}, "[9]": {"molecular_target": "Fuc(a1-2)[GalNAc(a1-3)]Gal(b1-3)GlcNAc(b1-6)GalNAc", "in_short": "as §1"}, "[10]": {"molecular_target": "Fuc(a1-2)[GalNAc(b1-3)]Gal", "in_short": "as §1"}, "[11]": {"molecular_target": "Fuc(a1-3)[Gal(b1-4)]GlcNAc(b1-2)Man", "in_short": "as §1"}, "[12]": {"molecular_target": "Fuc(a1-3)[Gal(b1-4)]GlcNAc(b1-6)GalNAc", "in_short": "as §1"}, "[13]": {"molecular_target": "Gal(a1-2)Gal", "in_short": "as §1"}, "[14]": {"molecular_target": "Gal(a1-3)Gal(b1-3)GlcNAc", "in_short": "as §1"}, "[15]": {"molecular_target": "Gal(a1-4)Gal(b1-4)GlcNAc", "in_short": "as §1"}, "[16]": {"molecular_target": "Gal(b1-3)GalNAc(b1-4)Gal(b1-4)Glc", "in_short": "as §1"}, "[17]": {"molecular_target": "Gal(b1-3)GalNAc(b1-4)[Neu5Ac(a2-3)]Gal(b1-4)Glc", "in_short": "as §1"}, "[18]": {"molecular_target": "Gal(b1-3)GlcNAc(b1-2)Man(a1-3)[Gal(b1-3)GlcNAc(b1-2)Man(a1-6)]Man(b1-4)GlcNAc(b1-4)[Fuc(a1-6)]GlcNAc", "in_short": "as §1"}, "[19]": {"molecular_target": "Gal(b1-3)GlcNAc(b1-6)[Gal(b1-3)]GalNAc", "in_short": "as §1"}, "[20]": {"molecular_target": "Gal(b1-3)GlcNAc6S", "in_short": "as §1"}, "[21]": {"molecular_target": "Gal(b1-4)GlcNAc(b1-2)Man(a1-3)Man(b1-4)GlcNAc(b1-4)GlcNAc", "in_short": "as §1"}, "[22]": {"molecular_target": "Gal(b1-4)GlcNAc(b1-3)Gal(b1-4)GlcNAc(b1-3)Gal(b1-4)GlcNAc(b1-2)[Gal(b1-4)GlcNAc(b1-3)Gal(b1-4)GlcNAc(b1-3)Gal(b1-4)GlcNAc(b1-6)]Man(a1-6)[Gal(b1-4)GlcNAc(b1-3)Gal(b1-4)GlcNAc(b1-3)Gal(b1-4)GlcNAc(b1-2)Man(a1-3)]Man(b1-4)GlcNAc(b1-4)[Fuc(a1-6)]GlcNAc", "in_short": "as §1"}, "[23]": {"molecular_target": "Gal(b1-4)GlcNAc(b1-3)Gal(b1-4)GlcNAc(b1-3)Gal(b1-4)GlcNAc(b1-3)Gal(b1-4)GlcNAc(b1-3)Gal(b1-4)GlcNAc(b1-2)Man(a1-3)[Gal(b1-4)GlcNAc(b1-3)Gal(b1-4)GlcNAc(b1-3)Gal(b1-4)GlcNAc(b1-3)Gal(b1-4)GlcNAc(b1-3)Gal(b1-4)GlcNAc(b1-2)Man(a1-6)]Man(b1-4)GlcNAc(b1-4)GlcNAc", "in_short": "as §1"}, "[24]": {"molecular_target": "Gal(b1-4)GlcNAc(b1-3)Gal(b1-4)GlcNAc(b1-3)Gal(b1-4)GlcNAc(b1-3)Gal(b1-4)GlcNAc(b1-3)Gal(b1-4)GlcNAc(b1-3)Gal(b1-4)GlcNAc(b1-2)Man(a1-3)[Gal(b1-4)GlcNAc(b1-3)Gal(b1-4)GlcNAc(b1-3)Gal(b1-4)GlcNAc(b1-3)Gal(b1-4)GlcNAc(b1-3)Gal(b1-4)GlcNAc(b1-3)Gal(b1-4)GlcNAc(b1-2)Man(a1-6)]Man(b1-4)GlcNAc(b1-4)GlcNAc", "in_short": "as §1"}, "[25]": {"molecular_target": "Gal(b1-4)GlcNAc(b1-3)Gal(b1-4)GlcNAc(b1-3)[Gal(b1-4)GlcNAc(b1-3)Gal(b1-4)GlcNAc(b1-6)]GalNAc", "in_short": "as §1"}}, "note": "This is one part of a sample in which the strongest signals are shown more often than they occur."}
{"binder": "B1", "values": [{"measurement": "glycan array binding signal (z-score)", "setting": "[1]", "result": -0.883}, {"measurement": "glycan array binding signal (z-score)", "setting": "[2]", "result": -0.372}, {"measurement": "glycan array binding signal (z-score)", "setting": "[3]", "result": -0.353}, {"measurement": "glycan array binding signal (z-score)", "setting": "[4]", "result": -0.286}, {"measurement": "glycan array binding signal (z-score)", "setting": "[5]", "result": -0.798}, {"measurement": "glycan array binding signal (z-score)", "setting": "[6]", "result": -0.358}, {"measurement": "glycan array binding signal (z-score)", "setting": "[7]", "result": 0.454}, {"measurement": "glycan array binding signal (z-score)", "setting": "[8]", "result": -0.295}, {"measurement": "glycan array binding signal (z-score)", "setting": "[9]", "result": -0.854}, {"measurement": "glycan array binding signal (z-score)", "setting": "[10]", "result": 3.2}, {"measurement": "glycan array binding signal (z-score)", "setting": "[11]", "result": -0.562}, {"measurement": "glycan array binding signal (z-score)", "setting": "[12]", "result": -0.328}, {"measurement": "glycan array binding signal (z-score)", "setting": "[13]", "result": -0.45}, {"measurement": "glycan array binding signal (z-score)", "setting": "[14]", "result": 0.018}, {"measurement": "glycan array binding signal (z-score)", "setting": "[15]", "result": 0.384}, {"measurement": "glycan array binding signal (z-score)", "setting": "[16]", "result": 0.212}, {"measurement": "glycan array binding signal (z-score)", "setting": "[17]", "result": 3.23}, {"measurement": "glycan array binding signal (z-score)", "setting": "[18]", "result": 0.491}, {"measurement": "glycan array binding signal (z-score)", "setting": "[19]", "result": 1.38}, {"measurement": "glycan array binding signal (z-score)", "setting": "[20]", "result": 2.12}, {"measurement": "glycan array binding signal (z-score)", "setting": "[21]", "result": 0.202}, {"measurement": "glycan array binding signal (z-score)", "setting": "[22]", "result": 3.25}, {"measurement": "glycan array binding signal (z-score)", "setting": "[23]", "result": 4.26}, {"measurement": "glycan array binding signal (z-score)", "setting": "[24]", "result": 3.26}, {"measurement": "glycan array binding signal (z-score)", "setting": "[25]", "result": 3.96}]}
